Compound activity from PubChem BioAssay.
A selection: hits, their analogues and other compounds. The true share with any hit is near 5.4%.
RORgamma inh: inhibitors of mouse ROR gamma transcriptional activity; hit rate 5.4% among 310,000; AID 2551; P51450; Drosophila S2 Gal4-RORgamma UAS-luciferase reporter, 20 h; Potency, µM (top dose mostly 53.6 µM), for inactives: at the top dose activity change, negative = inhibition, hits mostly inhibitors; further: potency means the concentration at half of the fitted maximal effect; on the % scale 0 is the no-effect control and ±100 the full control effect; nearly all actives have a fitted effect of over 60% in size
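Stable Schneider cell line, Gal4 DNA-binding domain fused to ROR gamma, UAS-luciferase. Cmpd 1 hr RT → CuSO4 700 uM final → 20 hr RT → luciferase reagent 10 min → luminescence.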
CtBP-E1A inh: blocks the CtBP interaction with E1A. AID 651724. activity change, % (no concentration beside the values). hit rate 0.49% among 340,000. AlphaScreen GST-E1A/His-CtBP binding, 1536-well; hits give low values; in the data active means activity change below about -65%; inconclusive means mostly about -30% to -63%; further: on the % scale 0 is the no-effect control and ±100 the full control effect
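Homogeneous bead-based format: GST-tagged E1A captured on glutathione donor beads, His-tagged CtBP on nickel acceptor beads; compounds precede bead addition by 2 h at 37 °C.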
p53 reactivator: re-activators of mutant p53. AID 504706. H1299 p53-A138V BP100-luciferase reporter, luminescence, 24 h. Potency, µM (highest dose often 92.2 µM), inactives show at the top dose activity change, positive = activation, most hits filed as activators. hit rate 0.063% among 320,000; further: potency means the concentration at half of the fitted maximal effect; % of control where 0% means no effect; nearly all actives have a fitted effect of over 45% in size
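H1299 (p53-null), stable ts p53-A138V + BP100-Luc; 1000 cells/well, Opti-MEM/10% FBS; cpd 4 pt, 1:5; 24 h, 37 deg C, 5% CO2; detection reagent 10 min RT; luminescence.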
VP16 counter: counter-screen for ROR gamma inhibitors: Gal4-VP16 reporter; hit rate 3.5% among 310,000; Drosophila S2 Gal4-VP16 UAS-luciferase, luminescence, 20 h; Potency, µM (doses to about 53.6 µM), for inactives: top-dose activity, negative = inhibition, actives largely listed as inhibitors;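 further: Gal4-VP16 expression switched on by copper sulfate through the metallothionein promoter; potency means the concentration at half of the fitted maximal effect; on the % scale 0 is the no-effect control and ±100 the full control effect; nearly all actives have a fitted effect of over 50% in size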
Six1-Eya2 inh: Six1/Eya2 interaction inhibition | activity change, % (test concentration not listed) | AlphaScreen GST-Six1/His-Eya2 binding, biochemical; hits give low values | Q15475+O00167 | hit rate 0.56% among 360,000; in the data active means activity change below about -65%; inconclusive means mostly about -30% to -63%; further: on the % scale 0 is the no-effect control and ±100 the full control effect
Target sequence (O00167 whole entry, looked up): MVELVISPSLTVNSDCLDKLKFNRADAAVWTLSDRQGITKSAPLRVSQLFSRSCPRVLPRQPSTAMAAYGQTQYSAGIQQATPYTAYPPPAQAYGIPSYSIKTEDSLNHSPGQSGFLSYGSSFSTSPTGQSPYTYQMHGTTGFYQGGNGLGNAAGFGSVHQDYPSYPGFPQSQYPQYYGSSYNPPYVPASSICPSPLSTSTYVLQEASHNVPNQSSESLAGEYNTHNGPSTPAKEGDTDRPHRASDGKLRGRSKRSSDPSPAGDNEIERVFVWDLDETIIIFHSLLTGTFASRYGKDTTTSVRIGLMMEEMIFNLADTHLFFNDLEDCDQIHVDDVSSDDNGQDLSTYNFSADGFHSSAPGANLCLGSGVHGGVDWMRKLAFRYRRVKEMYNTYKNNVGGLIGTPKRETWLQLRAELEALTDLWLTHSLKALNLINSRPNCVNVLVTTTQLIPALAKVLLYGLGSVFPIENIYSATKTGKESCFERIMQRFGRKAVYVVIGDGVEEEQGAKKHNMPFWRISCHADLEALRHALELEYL
Target sequence (Q15475 whole entry, looked up): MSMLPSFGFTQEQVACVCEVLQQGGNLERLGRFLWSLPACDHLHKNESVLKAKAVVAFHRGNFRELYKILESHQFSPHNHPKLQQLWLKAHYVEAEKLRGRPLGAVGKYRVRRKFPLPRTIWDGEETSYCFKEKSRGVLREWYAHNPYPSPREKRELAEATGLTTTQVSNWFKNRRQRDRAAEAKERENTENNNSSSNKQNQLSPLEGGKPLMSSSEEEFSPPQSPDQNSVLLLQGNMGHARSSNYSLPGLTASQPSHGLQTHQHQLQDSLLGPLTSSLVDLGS
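Homogeneous AlphaScreen proximity assay pairing GST-Six1 with His-tagged Eya2 (added as 5X mix: 250 nM and 500 nM) in 50 mM Tris pH 8.0, 300 mM NaCl, 1 mM TCEP. Glutathione donor and nickel acceptor beads; 1 h, 37 °C, dark.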
An asterisk follows results filed as active; u = inconclusive; x = not tested or not shown; [ ] = another dose, or the depositor's remark. Unless noted, the call rests on the fitted dose curve; in most records, active means well fitted curve in the direction sought with a large enough effect; inconclusive means small, poorly fitted or top-dose-only effect, or another doubt; inactive means no such curve, though single readings can be large; an effect the other way counts as inactive or inconclusive.

SMILES	RORgamma inh	CtBP-E1A inh	p53 reactivator	VP16 counter	Six1-Eya2 inh
Cc1c(N=C/C=C2\N(C)c3ccccc3C2(C)C)c(=O)n(-c2ccccc2)n1C	2.7%	1.2	u	-1.7%	-0.5
O=C(NC(c1ccccc1)c1cc(Cl)c2cccnc2c1O)c1cccnc1 (stereo unspecified)	0.631µM*	x	-1.4%	0.794µM*	x
Cc1sc2nc(SCC(=O)NCc3ccco3)n(CCc3ccccc3)c(=O)c2c1C	12.6µM*	-1.6	-7.9%	u	-1.5
O=C(O)[C@@]1(CCCCCCOc2ccc(Cl)cc2)CO1	-5.3%	x	x	-6.0%	x
CC(C)C[C@H]1CNC(=S)N1C[C@H]1CCCN1C[C@H](Cc1ccc(O)cc1)N1C[C@H](Cc2ccccc2)N(CC2CCCCCC2)C1=S	x	-16.3	x	x	-12.9
CCCn1c(=O)c(C(=O)NCCc2ccc(OC)c(OC)c2)c(O)c2ccccc21	11.2µM*	-7.6	25.5%	u	-0.4
N#CCCn1cc(C=C(C#N)C#N)c(-c2ccc(-c3ccccc3)cc2)n1	u	3.9	-16.4%	20µM*	-1.6
CCCCC/C=C\C/C=C\C/C=C\C/C=C\CCCC(=O)O[C@@H](CO)COC(=O)CCCCCCCCCCCCCCCCC	0.7%	x	x	-4.4%	x
Cc1ccc(-n2ncc3c(NNC(=O)c4ccco4)ncnc32)cc1Cl	3.16µM*	1.3	-0.6%	3.98µM*	2.9
NC(=S)N/N=C/c1ccc(-c2cc(Cl)ccc2Cl)o1	1.26µM*	u	6.1%	2.82µM*	-20.1
COCCCNC(=S)N1CCN(C(c2ccccc2)c2ccccc2)CC1	15.8µM*	0.0	-2.0%	u	15.4
COc1cccc(NC(=S)NCCC(c2ccccc2)c2ccccc2)c1	u	8.1	3.9%	22.4µM*	-0.2
CC(=O)N1CCc2cc(S(=O)(=O)NC3CCCc4ccccc43)ccc21 (stereo unspecified)	u	-7.7	-7.3%	20µM*	0.0
Cc1nc2ccc(NC(=O)c3cc([N+](=O)[O-])cc([N+](=O)[O-])c3Cl)cc2s1	u	-3.8	u	3.16µM*	-23.2
Cc1csc(N/N=C/c2ccccn2)n1	0.355µM*	u	u	1.12µM*	u
O=C(NCCO)c1cc2cc(Cl)cc(Cl)c2oc1=O	8.0%	1.4	2.1%	-3.0%[10 µM]	-3.2
CCCN(CCC)C(=S)NC(=O)c1ccc(Cl)cc1Cl	0.282µM*	5.8	-1.8%	0.891µM*	2.0
CCN(CC)c1ccc(/C=N/NC(=O)c2nnn(-c3nonc3N)c2-c2ccc(C)cc2)cc1	12.6µM*	x	0.2%	u	-1.5
Cc1cc(Cl)ccc1OCc1n[nH]c(=S)n1C1CCCCC1	0.794µM*	-3.9	-4.0%	2.51µM*	1.9
C(=NNc1ccc2ccccc2n1)c1ccccn1	x	-69.0*	x	x	-69.0*
N/C(Cc1ccc(Cl)cc1)=N\OC(=O)c1cccc2ccccc12	u	32.8	5.3%	10µM*	26.2
CCc1cc(C(=O)c2ccc(C)cc2)c(NC(=O)CCl)s1	-8.5%	2.0	x	-9.9%	-15.2
COCCOC(=O)C1=C(C)N(c2ccccc2)C(=S)NC1c1ccccc1C(F)(F)F (stereo unspecified)	17.8µM*	x	-1.5%	u	-21.5
CN(C(=O)CN1C(=O)/C(=C/c2ccccc2Cl)SC1=S)C1CCS(=O)(=O)C1 (stereo unspecified)	10µM*	1.2	16.4%	u	-5.7
COc1ccccc1NS(=O)(=O)c1ccc2oc(=S)[nH]c2c1	-2.5%	2.0	-1.1%	-2.2%	-12.3
SMILES	RORgamma inh	CtBP-E1A inh	p53 reactivator	VP16 counter	Six1-Eya2 inh
COc1ccc(CNc2ccc(Br)cc2)cc1	9.7%	-10.2	3.4%	-18.4%	7.5
Oc1ccc(F)c2cccnc12	2.82µM*	0.8	1.6%	4.47µM*	-81.4*
Nc1n[nH]c(=S)n1-c1ccc(Cl)cc1	-9.3%	x	-2.7%	-18.7%	0.7
Cc1cc(C)cc(C(=O)N2CC(=O)Nc3ccccc32)c1	1.4%	0.2	8.0%	11.2%	0.4
Cc1ccc(NS(=O)(=O)c2ccc(C)c(NC(=S)NCCN3CCOCC3)c2)c(C)c1	x	4.1	-6.4%	x	4.9
O=C(N/N=C/c1ccncc1)c1ccc(OCc2ccccc2)cc1	-0.4%	-15.7	-1.2%	7.4%	0.0
Cc1cccc(N2C(=O)CC(Cn3nc(C)cc3C)C2=O)c1 (stereo unspecified)	-0.8%	x	0.7%	2.8%	-2.9
Cc1nnc(NC(=O)c2oc3c(ccc4ccccc43)c2C)s1	12.6µM*	-5.7	9.2%	-5.0%	4.2
Cc1ccc(S(=O)(=O)N(C)CCCC(=O)NC(C)(C)CO)cc1	-5.7%	1.7	-1.1%	1.0%	1.5
C=C(C)CNC(=S)Nc1nc2c(cc1C(=O)OCC)CCCC2	5.01µM*	-4.2	u	10µM*	3.4
O=C(Oc1c(Cl)cc(Cl)c2cccnc12)c1cccs1	0.631µM*	-81.7*	u	1µM*	-67.1*
O=C(NC(=S)Nc1ccccc1N1CCCC1)c1ccc(F)cc1	1.58µM*	u	13.3%	-64.0%	u
Cc1nc(NCc2ccccc2)c2nc(-c3ccccc3)n(CCN3CCCCC3)c2n1	11.2µM*	x	x	-15.5%	x
CCCCNC(=S)N/N=C/c1ccc(C#N)cc1	11.2%	-8.2	-4.3%	u	18.7
O=C(O)Cc1cccc(=O)c(O)c1C(=O)O	x	u	x	x	-72.6*
Cc1cccc2cc(-c3nc4ccc(C(=O)O)cc4[nH]3)c(=O)oc12	2.82µM*	-5.9	7.9%	5.01µM*	-2.0
O=C(CCl)Nc1cccc2ncccc12	17.8µM*	2.6	u	u	1.7
O=C1CC(c2ccccc2F)c2c(c3ccccc3[nH]c2=O)O1 (stereo unspecified)	-24.9%	3.2	-1.0%	-5.7%	-2.3
O=C(CSc1n[nH]c(-c2cccs2)n1)N1CCCC1	x	-24.7	15.2%	x	0.4
FC(F)(F)c1cc(NC(=S)NC(c2ccccc2)c2ccccc2)cc(C(F)(F)F)c1	-20.0%	x	x	u	x
Cc1nnc(N2CCOCC2)c2nn(-c3ccccc3)c(C)c12	-7.0%	0.0	-13.1%	0.3%	7.1
COc1ccc(OC)c(C2=Nn3c(nnc3-c3ccco3)SC2)c1	-32.0%	u	-2.1%	0.7%	u
Cc1nn(C)c(C(=O)NNC(=S)NCc2ccco2)c1Cl	8.3%	-1.4	4.9%	-8.8%	-6.7
